In PubChem BioAssay AID588689 (Southern Research Specialized Biocontainment Screening …, 2011) one finds inhibition data, which are given here for 90 molecules.

About 1,000 (0.29%) of roughly 340,000 compounds were called active. Rule as the data show it: inconclusive = inhibition above about 29% without an active follow-up result; inactive = below that. These entries were drawn from the full list. Potency and affinity values are given separately.

The test concerns the target Genome polyprotein (Dengue virus type 2 (strain 16681-PDK53)) (UniProt P29991). The experiment in a line: flavivirus cap methylation enzyme inhibition – biochemical, confirmation dose response, primary screen (AID 588689). To be noted: Dengue-2 NS5 methyltransferase capping enzyme assay, at 25 µM, stronger effect = higher value.

Consider `Nc1nccc(/C=C/c2c(Cl)cccc2Cl)n1`, for which the inhibition is -5.43% (inactive).
Consider `Cn1c(=O)c2c(SCc3ccccc3)nc(C3CC3)nc2n(C)c1=O`, for which the inhibition is -11.1% (inactive).
Same read-out and setting: the same measure for `CC(C)(C)OC(=O)C[C@H]1C/C=C\C[C@@H](CC(=O)N(CCO)Cc2ccccc2)C(=O)N[C@@H](Cc2ccccc2)COC1=O`: 1.65% (inactive).
As to `CCOC(=O)C1CCN(C(=O)C2CCN(S(=O)(=O)c3ccc4c(c3)CC(C)N4C(C)=O)CC2)CC1` (stereo unspecified), the inhibition was 2.72% (inactive).
Same read-out and setting: the same measure for `O=C(C1CCN(Cc2ccc(Cl)cc2)CC1)N1CCN(C(c2ccccc2)c2ccccc2)CC1`: -2.91% (inactive); for `O=C(O)c1ccc2c(c1)C(=O)N(c1cccc(C(=O)/C=C/c3ccccc3)c1)C2=O`: -7.15% (inactive); for `O=C(O)c1ccc2c(c1)C(=O)N(c1ccc(Nc3ccccc3)cc1)C2=O`: 7.94% (inactive).
In the case of `O=C(c1ccccc1)c1ccccc1C(=O)c1ccccc1`, the inhibition was 1.31% (inactive).
On the same count and under the same terms, the same measure for `O=C(c1ccccc1)c1ccccc1`: -1.45% (inactive); for `Cc1ccc(CN2[C@@H]3c4ccccc4C[C@@H]3OCCS2(=O)=O)cc1`: -4.81% (inactive); for `O=C(NCCc1ccccc1)c1cnc2ccccn2c1=O`: 1.36% (inactive).
Same read-out and setting: the value for `COc1cc(CCNC2=CC(=O)c3ncccc3C2=O)ccc1O` was -6.94% (inactive).
Still for that read-out and setting: the value for `O=C1c2ccccc2-c2cccnc21` was -0.66% (inactive); that for `COc1ccc(C2=NN(c3ccccc3)C(=O)/C2=C\c2ccc(O)c(OC)c2)cc1` was 8.85% (inactive); that for `CCOC(=O)CC1=NN(c2ccccc2)C(=O)/C1=C\c1ccc(N(C)C)cc1` was 13.3% (inactive).
For the molecule `COc1ccc(/C=C2/C(=O)N(c3cccc(F)c3)N=C2C)c(OC)c1`, the inhibition is 16.7% (inactive).
On the same count and under the same terms, the value for `COC(=O)CC1=NN(c2ccc(OC)cc2)C(=O)/C1=C\c1ccc(Cl)cc1` was -4.74% (inactive); that for `O=C(CN1C(=O)c2ccccc2C1=O)OCC(=O)c1ccc(F)cc1` was 5.07% (inactive); that for `COc1cc(C(=O)NCC(c2ccco2)N2CCOCC2)cc(OC)c1OC` (stereo unspecified) was -3.67% (inactive).
The same measure, in the same setting: the value for `CCOc1ccc(CCN2C(=S)N([C@@H](CC(C)C)CN3CCCC3CN3C(=S)NC[C@@H]3CC(C)C)C[C@@H]2Cc2ccccc2)cc1` (stereo partly specified) was 0.65% (inactive); that for `O=C(c1ccc(NC(=S)Nc2ccc(Cl)c(Cl)c2)cc1)N1CCCC1` was -10.3% (inactive); that for `Cc1ccc(S(=O)(=O)CC(=O)c2cc3cccc(C)c3oc2=O)cc1` was 5.44% (inactive).
On the same count and under the same terms, the same measure for `COc1cccc2cc(C(=O)CS(=O)(=O)c3ccc(C)cc3)c(=O)oc12`: 10.9% (inactive); for `COCCCNC(=O)/C=C/c1c(Cl)cccc1Cl`: -0.74% (inactive).
On to `Cc1cc(N2C(=O)C(O)=C(C(=O)c3ccc(C)o3)C2c2cccc(Cl)c2)no1` (stereo unspecified), for which the inhibition is 10.9% (inactive).
Still for that read-out and setting: the value for `COc1cccc(C2C(C(=O)c3ccc(C)o3)=C(O)C(=O)N2c2cc(C)on2)c1` (stereo unspecified) was -1.77% (inactive); that for `Cc1cc(N2C(=O)C(O)=C(C(=O)c3ccco3)C2c2cccc(Cl)c2)no1` (stereo unspecified) was -4.65% (inactive).
With `CCOc1ccc(C2C(C(=O)c3ccc(C)o3)=C(O)C(=O)N2c2cc(C)on2)cc1OC` (stereo unspecified), the inhibition is 4.09% (inactive).
In the case of `Cc1cc(N2C(=O)C(O)=C(C(=O)c3ccco3)C2c2cccc(O)c2)no1` (stereo unspecified), the inhibition is -4.44% (inactive).
The same measure, in the same setting: the same measure for `COC(=O)c1ccc(C2C(C(=O)c3ccc(C)o3)=C(O)C(=O)N2c2cc(C)on2)cc1` (stereo unspecified): -3.53% (inactive).
Still for that read-out and setting: the same measure for `O=C(NCN1CCN(c2ccccn2)CC1)c1cnccn1`: -4.12% (inactive); for `O=C(Nc1cccc([N+](=O)[O-])c1)c1cc(S(=O)(=O)Nc2ccccn2)ccc1Cl`: 0.65% (inactive); for `O=C(COC(=O)CSc1ccc([N+](=O)[O-])cc1)NCC1CCCO1` (stereo unspecified): 5.91% (inactive).
On the same count and under the same terms, the same measure for `Cc1ccc(C)c2c1c1ccccc1n2C`: 0.78% (inactive).
As for `Cc1ccc2c(c1)c1ccc3c(c1n2C)C(=O)C=CC3=O`, the inhibition is 47.6% (inactive).
On the same count and under the same terms, the same measure for `COc1ccc2c(c1)c1ccc3c(c1n2C)C(=O)C=CC3=O`: 5.87% (inactive); for `Cc1cc(=O)n(C)c2ccccc12`: -7.77% (inactive); for `CCC(C)NC(=O)CCSCCC(=O)NC(C)CC` (stereo unspecified): -4.42% (inactive).
On the same count and under the same terms, the same measure for `CCCC(C)C(=O)Nc1ccc(S(N)(=O)=O)cc1` (stereo unspecified): -3.64% (inactive).
As for `CCOC(=O)C1CCCN(S(=O)(=O)NC[C@H]2O[C@@H](n3cnc4c(N)ncnc43)[C@H](O)[C@@H]2O)C1` (stereo partly specified), the inhibition was -8.6% (inactive). Moreover, where the note is “measured here: pilot screen replicate inhibition”, the inhibition is -4.29%.
`Fc1cnc(N2CCc3ccccc32)nc1N1CCc2ccccc21`: the inhibition was -0.68% (inactive).
On the same count and under the same terms, the value for `O=C(O)c1ccc2c(c1)C(=O)N(Cc1ccco1)C2=O` was 5.56% (inactive).
The same measure, in the same setting: the same measure for `Cc1ccc(C(=O)O)cc1-c1ccc(C=C2C(=O)c3ccccc3C2=O)o1`: -0.73% (inactive); for `O=C(O)c1ccc2c(c1)C(=O)N(N1C(=O)c3ccccc3C1=O)C2=O`: 5.13% (inactive).
Consider `O=C1C(=Cc2ccco2)C(=O)c2ccccc21`, for which the inhibition is -4.01% (inactive).
On the same count and under the same terms, the same measure for `Cc1ccc(C=C2C(=O)c3ccccc3C2=O)o1`: 1.92% (inactive).
The same measure, in the same setting: the value for `Cc1cc(C(=O)O)ccc1-n1c(C)cc(C=C2C(=O)c3ccccc3C2=O)c1C` was -19.9% (inactive).
On the same count and under the same terms, the value for `COc1cc(COC(=O)c2cnc(C)cn2)c(OC)cc1Br` was 7.48% (inactive); that for `Cc1cc(Br)ccc1SCC(=O)OCC(=O)NCc1ccco1` was 13.5% (inactive); that for `COC(=O)CCC(=O)COc1ccccc1C#N` was -1.61% (inactive).
In the case of `Oc1ccc(N=Nc2ccc(Br)cc2)c(O)c1`, the inhibition was 7.83% (inactive).
Same read-out and setting: the value for `O=S(=O)(O)c1cc(O)c(N=Nc2ccc(O)cc2O)c2ccccc12` was 22.4% (inactive); that for `CCOC(=O)CSc1nc2c(sc(=S)n2-c2ccc(OCC)cc2)c(=O)[nH]1` was 0% (inactive); that for `CCOc1ccc(-n2c(=S)sc3c(=O)n(-c4ccccc4)c(SCC(=O)O)nc32)cc1` was -5.28% (inactive).
The same measure, in the same setting: the same measure for `CC(C)N1C(=O)C(=O)N(CC(=O)N2c3ccccc3NC(=O)CC2C)C1=O` (stereo unspecified): 4.36% (inactive); for `COCC(C)NC(=O)c1cc(-c2ccccc2OC)on1` (stereo unspecified): -5.61% (inactive); for `CCOC(=O)C1=CN2CCCC[C@@H]2CC1=O`: -4.81% (inactive).
The same measure, in the same setting: the same measure for `CCOC(=O)C1=CN2CCC[C@H]2CC1=O`: -9.17% (inactive); for `Cc1ccc(S(=O)(=O)NCCC(=O)N2CCC(Cc3ccccc3)CC2)cc1`: -2.89% (inactive).
In the case of `CCN(CC(=O)Nc1ccccc1C(F)(F)F)C(=O)c1ccc2c(c1)NC(=O)C(C)S2` (stereo unspecified), the inhibition was -4.95% (inactive).
On the same count and under the same terms, the value for `NC(=O)C1CCN(C(=O)c2ccc3c(=O)n(Cc4ccco4)c(SCc4ccc([N+](=O)[O-])cc4)nc3c2)CC1` was 12.3% (inactive).
On the same count and under the same terms, the same measure for `CC1(NC(=O)N2CCOCC2)CCS(=O)(=O)C1` (stereo unspecified): 0% (inactive); for `CC1(C)CC(=O)C(C(C2=C(O)CC(C)(C)CC2=O)c2ccc([N+](=O)[O-])cc2)C(=O)C1` (stereo unspecified): 1.82% (inactive).
The same measure, in the same setting: the value for `CC1(C)CC(=O)C(C(C2=C(O)CC(C)(C)CC2=O)c2ccc(Cl)c([N+](=O)[O-])c2)C(=O)C1` (stereo unspecified) was -1.46% (inactive); that for `COc1cc(C(=O)NCC(=O)N2CCN(S(=O)(=O)c3ccccc3C(F)(F)F)CC2)cc(OC)c1OC` was -3.36% (inactive).
Take `O=c1sc2ccccc2c(N2CCOCC2)c1[N+](=O)[O-]`: the inhibition is -3.49% (inactive).
Same read-out and setting: the value for `C=CSc1sc(Cl)c(N2CCOCC2)c1[N+](=O)[O-]` was 0% (inactive).
Same read-out and setting: the same measure for `CC1CN(C2=NC(=O)/C(=C3/C(=O)N(Cc4ccc(F)cc4)c4ccccc43)S2)CC(C)O1` (stereo unspecified): -3.91% (inactive); for `CN1C(=O)/C(=C2\SC(=S)N(CCCCCC(=O)O)C2=O)c2ccccc21`: -1.55% (inactive).
Same read-out and setting: the value for `NN1C(=O)/C(=C2/Sc3ccccc3N2CCCS(=O)(=O)O)SC1=S` was -12.9% (inactive).
As to `O=C(O)CCN1C(=O)/C(=C2\C(=O)N(Cc3ccccc3Cl)c3ccccc32)SC1=S`, the inhibition was 22.2% (inactive).
`COCCN1C(=O)/C(=C2/C(=O)N(CC(=O)Nc3ccccc3Cl)c3ccccc32)SC1=S`: the inhibition is 6.48% (inactive).
On the same count and under the same terms, the same measure for `O=C(O)CCN1C(=O)C(=C2CCCCCC2)SC1=S`: 10.4% (inactive).
Same read-out and setting: the value for `CC(C)NC(=O)COC(=O)c1ccccc1Oc1ccccc1` was -2.2% (inactive); that for `CCOC(=O)C1=C(C)N=c2s/c(=C3/C(=O)Nc4ccccc43)c(=O)n2C1c1ccc(C)cc1` (stereo unspecified) was 22.8% (inactive); that for `CCOC(=O)C1=C(C)N=c2s/c(=C\c3ccc(OCC(=O)O)c(OC)c3)c(=O)n2C1c1ccc(OC)cc1` (stereo unspecified) was -8.46% (inactive).
Still for that read-out and setting: the same measure for `O=C(NN=C1CCCC1)c1ccc(Cl)cc1`: -2.6% (inactive); for `O=C1CCC/C(=N\NC(=O)COc2ccc(Cl)cc2)C1`: 3.18% (inactive); for `O=C(CSc1nccc(=O)[nH]1)Nc1ccc(S(=O)(=O)N2CCOCC2)cc1`: 0% (inactive).
Turning to `Cc1ccc(CNC(=O)CCn2ccc3cc(S(=O)(=O)N4CCCC4)ccc32)cc1`, the inhibition is -4.92% (inactive).
Take `Cc1onc(-c2ccccc2)c1C(=O)OCC(=O)Nc1ccccc1`: the inhibition is 8.65% (inactive).
Regarding `O=C(NC1=C(Nc2ccc(Cl)cc2)C(=O)c2ccccc2C1=O)c1ccccc1`, the inhibition is -1.83% (inactive).
Take `CC(=O)Nc1ccc(NC2=CC(=O)c3ccccc3C2=O)cc1`: the inhibition was -5.82% (inactive).
Still for that read-out and setting: the same measure for `O=C1C=C(Nc2ccccc2)C(=O)c2ccccc21`: -2.9% (inactive).
Same read-out and setting: the value for `O=C(Nc1ccccc1Cl)c1ccccc1` was 1.49% (inactive).
Still for that read-out and setting: the value for `O=C(Nc1cccc(Cl)c1)C1C2C=CC3(O2)C1C(=O)N(CCCN1CCCCC1)C3C(=O)NC1CCCCC1` (stereo unspecified) was -16% (inactive); that for `Cc1ccc(OCCCc2c(C)n[nH]c2C)cc1` was -5.36% (inactive).
Turning to `CCCC1CC(CSc2ncn[nH]2)OC1=O` (stereo unspecified), the inhibition is -12.3% (inactive).
With `Cc1ccc(S(=O)(=O)N(CC(=O)N2CCOCC2)c2ccc(Br)cc2)cc1`, the inhibition was -8.01% (inactive).
On the same count and under the same terms, the same measure for `Cc1ccc2ccc(S(=O)(=O)NCc3ccccn3)cc2c1`: -1.67% (inactive).
